Pf growth 96h: inhibits malaria parasite growth, 96 h; P. falciparum luciferase reporter growth, 96 h; Potency, µM (doses to about 28.7 µM), without a hit: at the top dose activity change, negative = inhibition, actives largely listed as inhibitors; 320,000 tested, 6.9% active; also: potency is read from the fitted curve at half-maximal effect
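Luminescence readout: decreased luciferase signal marks inhibited growth of reporter-expressing P. falciparum in infected red cells (2% hematocrit, 0.05% parasitemia final), exposed to compound two generations (96 h, 37 C, 5% CO2).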
Pf growth 48h: P. falciparum growth inhibition at 48 hours (one generation) | P. falciparum luciferase growth in erythrocytes, 48 h | Potency, µM (titrated, usually from 28.7 µM), for inactives: top-dose activity change, negative = inhibition, hits mostly inhibitors | 310,000 tested, 5.9% active | AID 504832; also: potency is read from the fitted curve at half-maximal effect
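Compounds are pin-transferred into medium, infected erythrocytes (2% hematocrit, 0.1% parasitemia final) are added, and plates sit one parasite generation at 37 C in 5% CO2. Detection reagent is then added and luminescence measured.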
Marburg entry inh: inhibitors of Marburg virus binding or cell entry; 300,000 tested, 1.8% active; Potency, µM (series often up to 37.8 µM), for inactives: top-dose activity change, negative = inhibition, actives largely listed as inhibitors; Marburg virus pseudotyped entry inhibition, cell reporter; calls by dose curve; tested in HEK293 cells; also: potency is read from the fitted curve at half-maximal effect
Lassa entry inh: blocks Lassa virus binding to or entry into cells. 300,000 tested, 1.2% active. Lassa virus pseudotype entry inhibition, cell reporter. AID 540256. Potency, µM (highest dose often 37.9 µM), inactives show at the top dose activity change, negative = inhibition, usual class: inhibitors; calls by dose curve; tested in HEK293 cells; also: potency is read from the fitted curve at half-maximal effect; nearly all actives have a fitted effect of over 50% in size
HCV inhibitor: HCV inhibition; Huh7.5.1 HCVcc-Cre infection, luciferase reporter, 44 h; Potency, µM (series often up to 41.8 µM), for the others: at the top dose activity change, negative = inhibition, most hits filed as inhibitors; 340,000 tested, 3.4% active; AID 651820; also: potency is read from the fitted curve at half-maximal effect
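Seed cells (1,000/well) for 4 h; treat with compound and infect with HCVcc-Cre, moi about 0.5. Incubate 44 h, then detect luciferase activity.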
HCMV antiviral: blocks human cytomegalovirus replication. 410,000 tested, 4.5% active. HFF cells, HCMV-luciferase reporter, 72 h; stronger effect = lower value. AID 1259415. activity change, negative = inhibition, % at 57.5 µM; in the data active = activity change below about -60%; inconclusive = no clear call, values can overlap the other calls; inactive = above about -39%
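Screen run at 2 compound doses on HFFs infected with reporter HCMV, MOI 1 PFU/cell. Luciferase activity from cell lysates at 72 h post infection gave inhibition relative to buffer-only and Salinomycin wells.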
Starred values were filed as active, the others as inactive; ? = inconclusive; / = no result given; [ ] = remark or other dose. In the library only some 14% were active in any assay of this set; here they are far more common. Unless noted, calls follow the shape of the dose curve; as a rule, active = well fitted inhibition curve with a large enough effect; inconclusive = small, poorly fitted or top-dose-only effect, or another doubt; inactive = no such curve, though single readings can be large or run the other way. % is scaled to controls: 0 for no effect and ±100 for the full control effect.

SMILES | Pf growth 96h | Pf growth 48h | Marburg entry inh | Lassa entry inh | HCV inhibitor | HCMV antiviral
CSCCC(=O)Nc1cc(S(=O)(=O)N2CCOCC2)ccc1N1CCN(C)CC1 | 0% | 18% | -14%[46.1 µM] | 12%[46.1 µM] | 16% | -16
CCOC(=O)C1=C(CSc2nc(-c3ccncc3)ccc2C#N)OC(N)=C(C#N)C1c1cccnc1 (stereo not drawn) | ? | 13µM* | 1% | 5% | 7% | -1
COc1cc(C(=O)NCC(=O)N/N=C(C)\C=C\c2ccccc2)cc(OC)c1OC | ? | -12% | -23%[46.1 µM] | -11%[46.1 µM] | ? | -73*
O=C1c2cccc(NCCCNCCO)c2C(=O)c2cccc(NCCCNCCO)c21 | / | / | ? | -16%[46.1 µM] | ? | -98*
CCN(C(=O)COc1ccc2ccc(=O)oc2c1)C1CCCCC1 | / | / | -31% | 2% | -5% | -15
CCOc1ccc(Br)cc1S(=O)(=O)NCCN1CCCC1 | -2% | / | / | / | -6% | -23
CCOC(=O)C1=C(CN2CCN(C)CC2)NC(=O)NC1c1ccc(F)cc1 (stereo not drawn) | / | / | / | ? | / | 13
CCc1nc2cc(NC(=O)C3(C)CCCN(C(C)=O)C3)ccc2o1 (stereo not drawn) | / | / | / | / | / | -4
CN(C)c1cccc(Nc2nccc3[nH]c(-c4ccsc4)cc23)c1 | / | / | / | / | / | -8
CSc1cc(C)c(OCC(=O)Nc2c(C)nn(C)c2C)c(C)c1 | ? | ? | ? | ? | ? | -19
CC(C)NC(=O)C1CCN(C2CCN(C(=O)c3ccc4cccc(F)c4n3)CC2)CC1 | 15% | 8% | / | / | 10% | -18
O=C(c1ccc(S(=O)(=O)c2ccc(F)cc2)c([N+](=O)[O-])c1)N1CCCCCC1 | -17% | 3.3µM* | ? | ? | ? | ?
O=C(CBr)N1CCc2ccccc2C(c2ccccc2)C1 (stereo not drawn) | 28% | 7% | 18%[46.1 µM] | 6% | 13% | 19
C[C@]12CC(O)C3C(CCC4=CC(=O)CC[C@@]43C)C1CCC2c1csc(-c2ccccc2)n1 (stereo partly drawn) | ? | 5.2µM* | / | / | ? | -76*
CCOC(=O)C1=C(CSc2nc(C)ccc2C#N)OC(N)=C(C#N)C1c1cccc(OC)c1OC (stereo not drawn) | 6.6µM* | 55% | 0% | -3% | 0% | 24
Cc1c2c(cc3c1[nH]c1ccccc13)C=NCC2 | / | / | ? | 8%[46.1 µM] | 10µM* | 3
COc1ccc(C(=O)NCCn2cc(SCC(=O)NCCc3ccc(OC)c(OC)c3)c3ccccc32)cc1 | / | / | -8%[46.1 µM] | -30%[46.1 µM] | / | -17
COc1ccc(C(CNC(=O)c2c(C)nn(Cc3ccc(C)cc3)c2Cl)N2CCOCC2)cc1 (stereo not drawn) | ? | 10µM* | ? | ? | ? | -32
CCOc1cccc(/C=C/c2ccc3cccc(O)c3n2)c1OC | ? | ? | ? | ? | ? | -93*
COc1ccc(C2CC(c3ccc(Br)cc3)=NN2C(=O)CSC2=NN3CCCC(=O)N=C3S2)cc1 (stereo not drawn) | 1% | ? | / | / | 21% | /
O=C(CCC1CCCCC1)NCCN1C2=NC[C@@H](Cc3ccccc3)N2C[C@H]1Cc1ccc(O)cc1 | 2.3µM* | ? | / | / | -8% | -3
CCC(OCC(O)CN1CCN(CCN2C(=O)c3cccc4cccc(c34)C2=O)CC1)c1ccccc1 (stereo not drawn) | ? | ? | ? | ? | 7.9µM* | ?
Cc1nc2c(c(=O)n1Cc1ccccc1Cl)c1nc3ccccc3nc1n2Cc1ccco1 | ? | ? | 2% | / | 12% | /
CCC(CC)C(=O)Nc1ccc(OCc2cc(=O)n3c4c(sc3n2)CCCC4)cc1 | / | / | -2%[46.1 µM] | 8%[46.1 µM] | / | -17
Cc1ccc(F)cc1NC(=O)CSc1nnc(CNC(=O)c2ccco2)n1C | -1% | 31% | 15% | 1% | 17% | 26
SMILES | Pf growth 96h | Pf growth 48h | Marburg entry inh | Lassa entry inh | HCV inhibitor | HCMV antiviral
COc1cc(C#Cc2c(-c3cncn3C)n(C)c3ccc(Br)cc23)cc(OC)c1 | / | / | / | / | 1.1µM* | -9
Cc1ccc2nc(NC(=O)C3CCN(c4ncnc5sc(C)c(C)c45)CC3)sc2c1 | ? | -5% | 8% | 29% | 9% | /
O=c1c2c(ncn2C2CCCC2)n(Cc2ccccc2)c(=O)n1CCOc1ccc(Br)cc1 | 13µM* | 13µM* | 2% | 0% | ? | -3
COC(=O)CNC(c1ccccc1)c1cc(Br)ccc1NS(=O)(=O)c1ccc(C)cc1 (stereo not drawn) | 42% | 12µM* | ? | ? | ? | ?
CCn1c(=O)cc(OCC(=O)Nc2nc(C)cs2)c2ccccc21 | 2.1µM* | 6% | / | / | -10% | 11
COc1cccc(-c2nn(C)c3sc(C(=O)NCc4ccco4)cc23)c1 | 4% | 7.4µM* | 8% | ? | 7.1µM* | 32
O=C(NCCCNc1ccnc2cc(Cl)ccc12)c1ccccc1F | 0.41µM* | 0.47µM* | / | / | 10µM* | -34
NC(=O)C1CCN(C(=O)c2ccc3c(c2)N(Cc2cccc(Cl)c2)C(=O)c2ccccc2S3(=O)=O)CC1 | / | / | / | ? | / | -25
O=C(Nc1ccc(F)cc1)N1CCN2C(=O)c3ccccc3C12c1ccccc1 (stereo not drawn) | 13µM* | / | -18% | ? | 1% | /
O=C(Nc1cccc(C(F)(F)F)c1)Nc1cccs1 | / | / | -13%[46.1 µM] | / | / | -80*
O=C(NCc1ccc(C(F)(F)F)cc1)O[C@H]1CC[C@@]23CCCN2C(=O)CCC[C@H]3[C@H]1Cc1ccccc1 | / | / | / | / | / | 0
CCN(CC)C(=O)COc1ccc(/C=N/NC(=O)c2cc(-c3ccccc3OC)nc3ccccc23)cc1OC | / | / | ? | 11% | 1% | 23
COc1cc(OC)cc(C(=O)Nc2sc3c(c2C(N)=O)CCC3)c1 | 46% | 48% | 0%[46.1 µM] | ? | 2µM* | -16
O=C(O)c1cc2nc3c(c(C(F)(F)F)n2n1)CCCC3 | 1% | 12% | ? | 23% | 15% | -20
CCc1ccc(C(=O)c2cn(CC(=O)Nc3ccc4c(c3)OCO4)c3ccc(CC)cc3c2=O)cc1 | / | / | 8%[46.1 µM] | 3%[46.1 µM] | / | -88*
CC1(C(=O)NCc2ccccc2)CN(S(C)(=O)=O)CC(=O)N1CCc1ccc(O)cc1 (stereo not drawn) | / | / | / | / | / | -9

Compound activity: PubChem, National Center for Advancing Translational Sciences (NCATS)
